Laboratory results as given in PubChem BioAssay (Tox21).
Records with an inconclusive call do not appear. Calls of active or inactive are those of the source. Unless noted, the call rests on the fitted dose curve; in most records, active means well fitted curve in the direction sought with a large enough effect in the repeat runs; inconclusive means weak or mixed curves; inactive means no such curve, though single readings can be large; an effect the other way counts as inactive or inconclusive.

Experiments:
[1] = target: Aryl hydrocarbon receptor (Homo sapiens) (UniProt P35869); experiment: qHTS assay to identify small molecule that activate the aryl hydrocarbon receptor (AhR) signaling pathway (AID 743085); further: nearly all actives have a fitted effect of over 15% in size; further: potency means the concentration at half of the fitted maximal effect;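 on activation: HG2L7.5c1 human HepG2 liver cells with stably integrated DRE-driven firefly reporter; series mostly up to about 70 µM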
Method in brief: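 Luminescence (ONE-Glo) from a dioxin-responsive-element luciferase reporter in HG2L7.5c1 HepG2 cells after 24 hr compound exposure at 37C; viability measured by CellTiter-Fluor fluorescence beforehand.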

[2] = target: Peroxisome proliferator-activated receptor gamma (Homo sapiens) (UniProt P37231); experiment: qHTS assay to identify small molecule antagonists of the peroxisome proliferator-activated receptor gamma (PPARg) signaling pathway (AID 743191; calls by dose curve; further: series mostly up to about 63 µM; nearly all actives have a fitted effect of over 30% in size)
Method in brief: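 Beta-lactamase reporter under UAS control in HEK293H PPARg-bla cells; compound treatment 17 h at 37C. Read-out: fluorescence intensity after 1 h room-temperature incubation with LiveBLAzer B/G FRET substrate.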

[3] = qHTS assay to identify small molecule antagonists of the peroxisome proliferator-activated receptor gamma (PPARg) signaling pathway - cell viability counter screen (AID 743194); further: nearly all actives have a fitted effect of over 55% in size
Method in brief: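 Viability was measured as CellTiter-Glo luminescence in GeneBLAzer PPARg UAS-bla HEK293H cells. These cells had been exposed 17 h at 37 C to compounds together with rosiglitazone at 50 nM final, with the beta-lactamase readout taken in the same wells.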

[4] = qHTS assay for small molecule agonists of the antioxidant response element (ARE) signaling pathway (AID 743202; active means well fitted activation curve with a large enough effect in the signal ratio in the repeat runs, not every such curve was filed as active; the % refers to the signal ratio; further: potency means the concentration at half of the fitted maximal effect)
Method in brief: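 Quantitative high-throughput format in HepG2 cells bearing an integrated ARE-beta-lactamase reporter. Compound exposure lasted 16 h at 37 C, and fluorescence was read 2 h after adding LiveBLAzer B/G substrate at room temperature.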

[5] = qHTS assay for small molecule activators of the heat shock response signaling pathway - cell viability counter screen (AID 743209); further: nearly all actives have a fitted effect of over 50% in size
Method in brief: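 CellSensor HSE-bla HeLa cells, plated overnight at 37 C/5% CO2, were exposed to compounds in DMSO for 5 h at 37 C. Viability was then read in the same wells by CellTiter-Glo luminescence after 30 min at room temperature.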

[6] = qHTS assay for small molecule activators of the heat shock response signaling pathway (AID 743210; active means well fitted activation curve with a large enough effect in the signal ratio in the repeat runs, with a control signal flat, not every such curve was filed as active; the % refers to the signal ratio;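 further: HeLa cells with beta-lactamase reporter driven by heat shock elements; series mostly up to about 63 µM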)
Method in brief: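 HeLa HSE-bla cells, overnight plating; cpd in DMSO 5 h, 37 C; LiveBLAzer B/G FRET substrate 2.5 h RT; fluorescence intensity read.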

[7] = qHTS assay to identify small molecule agonists of the peroxisome proliferator-activated receptor delta (PPARd) signaling pathway - cell viability counter screen (AID 743211); further: nearly all actives have a fitted effect of over 55% in size; further: potency means the concentration at half of the fitted maximal effect
Method in brief: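 Viability was measured as CellTiter-Glo luminescence (30 min, room temperature) in the same wells as the beta-lactamase readout. GeneBLAzer PPARd UAS-bla HEK293H cells received compound after 5 h plating and were incubated 17 h at 37 C.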

[8] = target: Peroxisome proliferator-activated receptor delta (Homo sapiens) (UniProt Q03181); experiment: qHTS assay to identify small molecule agonists of the peroxisome proliferator-activated receptor delta (PPARd) signaling pathway (AID 743212; calls by dose curve)
Method in brief: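 HEK293H PPARd-bla cells; 5 h preincubation 37 C/5% CO2; compound (DMSO) 37 C; LiveBLAzer B/G FRET substrate 2 h RT; fluorescence intensity.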

[9] = qHTS assay to identify small molecule antagonists of the peroxisome proliferator-activated receptor delta (PPARd) signaling pathway - cell viability counter screen (AID 743213); further: nearly all actives have a fitted effect of over 50% in size; further: potency means the concentration at half of the fitted maximal effect
Method in brief: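 HEK293H cells with the PPARd UAS-bla reporter, co-treated 17 h at 37 C with compounds and L165041 (300 nM final), were lysed with CellTiter-Glo. Luminescence indicated viable cell content.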

[10] = target: Peroxisome proliferator-activated receptor delta (Homo sapiens) (UniProt Q03181); experiment: qHTS assay to identify small molecule antagonists of the peroxisome proliferator-activated receptor delta (PPARd) signaling pathway (AID 743215; active means well fitted inhibition curve with a large enough effect in the signal ratio in the repeat runs, not every such curve was filed as active; the % refers to the signal ratio;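 further: cells stimulated with agonist L165041 at 300 nM final during compound exposure; series mostly up to about 62 µM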)
Method in brief: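 PPARd UAS-bla HEK293H cells were pre-incubated 5 h at 37 C, then given test compounds in DMSO plus agonist L165041 (300 nM final). After 17 h at 37 C, beta-lactamase FRET substrate was added; fluorescence read after 2 h at room temperature.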

[11] = qHTS assay to identify small molecule agonists of the farnesoid-X-receptor (FXR) signaling pathway - cell viability counter screen (AID 743218); further: nearly all actives have a fitted effect of over 45% in size
Method in brief: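 FXR-UAS-bla HEK 293T cells, plated 5 h at 37 C, were exposed to compounds for 16 h at 37 C. CellTiter-Glo was then added to the same wells as the bla readout; luminescence read after 30 min at room temperature.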

[12] = qHTS assay to identify small molecule antagonists of the farnesoid-X-receptor (FXR) signaling pathway - cell viability counter screen (AID 743221; active means well fitted cell-killing curve with a large enough effect in the repeat runs, not every such curve was filed as active; further: nearly all actives have a fitted effect of over 50% in size)
Method in brief: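 Cytotoxicity counter screen run in the FXR-bla reporter wells: HEK 293T cells exposed to compound with 50 uM (final) chenodeoxycholic acid for 16 h, 37 C, then viability measured by CellTiter-Glo luminescence after 30 min, room temperature.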

[13] = target: Vitamin D3 receptor (Homo sapiens) (UniProt P11473); experiment: qHTS assay to identify small molecule agonists of the vitamin D receptor (VDR) signaling pathway (AID 743222; calls by dose curve)
Method in brief: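 VDR-bla cells were plated 4 h at 37C/5% CO2, then exposed to compounds in DMSO for 16 h. After LiveBLAzer B/G FRET substrate addition and 2 h at room temperature, beta-lactamase reporter fluorescence was read.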

[14] = qHTS assay to identify small molecule agonists of the vitamin D receptor (VDR) signaling pathway - cell viability counter screen (AID 743224); further: nearly all actives have a fitted effect of over 50% in size; further: potency means the concentration at half of the fitted maximal effect
Method in brief: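 VDR-bla cells were preincubated 4 h at 37C/5% CO2, then exposed to compounds for 16 h. After the 2 h room-temperature bla FRET read, CellTiter-Glo was added to the same wells and luminescence read after 30 min.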

[15] = target: Peroxisome proliferator-activated receptor gamma (Homo sapiens) (UniProt P37231); experiment: qHTS assay to identify small molecule agonists of the peroxisome proliferator-activated receptor gamma (PPARg) signaling pathway (AID 743094; active means well fitted activation curve with a large enough effect in the signal ratio in the repeat runs, not every such curve was filed as active; the % refers to the signal ratio)
Method in brief: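 GeneBLAzer PPARg UAS-bla HEK293H cells carrying a stably integrated beta-lactamase reporter were pre-incubated 5 h at 37C, then exposed to compounds in DMSO for 17 h at 37C; LiveBLAzer B/G FRET substrate was added for 1 h at room temperature and fluorescence read.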

[16] = target: Bile acid receptor (Homo sapiens) (UniProt Q96RI1); experiment: qHTS assay to identify small molecule antagonists of the farnesoid-X-receptor (FXR) signaling pathway (AID 743217; active means well fitted inhibition curve with a large enough effect in the signal ratio in the repeat runs, not every such curve was filed as active; the % refers to the signal ratio)
Method in brief: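 FXR-UAS-bla HEK 293T cells pre-incubated 5 h at 37 °C, then exposed to compounds with chenodeoxycholic acid (50 uM final) for 16 h at 37 °C. Beta-lactamase reporter read by LiveBLAzer B/G FRET substrate fluorescence after 2 h at room temperature.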

[17] = target: Bile acid receptor (Homo sapiens) (UniProt Q96RI1); experiment: qHTS assay to identify small molecule agonists of the farnesoid-X-receptor (FXR) signaling pathway (AID 743220; active means well fitted activation curve with a large enough effect in the signal ratio in the repeat runs, not every such curve was filed as active; the % refers to the signal ratio)
Method in brief: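 Beta-lactamase reporter under UAS control in GeneBLAzer FXR HEK 293T cells (5000/well) measured with LiveBLAzer FRET substrate after 2 h at room temperature. Compound exposure lasted 16 h at 37C.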

[18] = target: Vitamin D3 receptor (Homo sapiens) (UniProt P11473); experiment: qHTS assay to identify small molecule antagonists of the vitamin D receptor (VDR) signaling pathway (AID 743223; active means well fitted inhibition curve with a large enough effect in the signal ratio in the repeat runs, not every such curve was filed as active; the % refers to the signal ratio)
Method in brief: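 Antagonist mode: compound added to VDR-bla cells alongside agonist 1alpha,25-dihydroxyvitamin D3 (3 nM final), incubation 16 h at 37C. Read-out is LiveBLAzer FRET fluorescence, 2 h at room temperature.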

[19] = qHTS assay to identify small molecule that activate the aryl hydrocarbon receptor (AhR) signaling pathway - cell viability counter screen (AID 743086);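 further: HepG2 liver cells carrying the AhR DRE luciferase reporter; series mostly up to about 70 µM; nearly all actives have a fitted effect of over 45% in size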
Method in brief: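 Cytotoxicity counter screen: CellTiter-Fluor signal (30 min, 37 C) in 4000 HepG2 cells/well carrying the DRE-luciferase reporter, following 24 h compound exposure at 37 C.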

[20] = qHTS assay for small molecule agonists of the antioxidant response element (ARE) signaling pathway - cell viability counter screen (AID 743203; calls by dose curve; further: nearly all actives have a fitted effect of over 55% in size)
Method in brief: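 CellSensor ARE-bla HepG2 cells, 2,000 per well, rested 5 hrs at 37C/5% CO2, then exposed to compound in DMSO for 16 hrs; viability read as CellTiter-Glo luminescence after 30 min at room temperature, in the reporter wells.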

Measured: Potency

Sequence of Vitamin D3 receptor (Homo sapiens) (P11473 whole entry, looked up): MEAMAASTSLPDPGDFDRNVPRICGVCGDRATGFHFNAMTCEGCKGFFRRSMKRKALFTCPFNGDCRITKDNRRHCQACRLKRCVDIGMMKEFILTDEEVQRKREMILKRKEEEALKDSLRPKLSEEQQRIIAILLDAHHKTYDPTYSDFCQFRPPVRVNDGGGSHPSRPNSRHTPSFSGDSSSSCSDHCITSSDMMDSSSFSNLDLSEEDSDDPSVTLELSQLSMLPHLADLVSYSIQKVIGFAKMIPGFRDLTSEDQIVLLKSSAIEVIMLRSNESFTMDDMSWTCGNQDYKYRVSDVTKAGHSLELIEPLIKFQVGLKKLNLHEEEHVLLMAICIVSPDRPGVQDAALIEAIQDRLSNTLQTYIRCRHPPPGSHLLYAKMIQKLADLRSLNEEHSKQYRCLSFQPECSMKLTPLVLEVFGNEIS
Sequence of Peroxisome proliferator-activated receptor delta (Homo sapiens) (Q03181 whole entry, looked up): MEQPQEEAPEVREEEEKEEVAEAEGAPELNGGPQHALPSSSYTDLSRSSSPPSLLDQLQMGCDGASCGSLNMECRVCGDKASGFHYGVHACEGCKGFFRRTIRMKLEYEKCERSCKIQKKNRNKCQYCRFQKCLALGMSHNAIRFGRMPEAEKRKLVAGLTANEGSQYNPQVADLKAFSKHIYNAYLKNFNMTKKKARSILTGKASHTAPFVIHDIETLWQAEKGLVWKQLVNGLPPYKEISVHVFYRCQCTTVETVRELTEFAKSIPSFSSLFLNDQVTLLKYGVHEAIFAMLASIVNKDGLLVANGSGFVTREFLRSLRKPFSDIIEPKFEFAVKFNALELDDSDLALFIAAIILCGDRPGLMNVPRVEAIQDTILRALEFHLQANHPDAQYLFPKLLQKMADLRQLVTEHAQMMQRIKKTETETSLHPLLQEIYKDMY
Sequence of Peroxisome proliferator-activated receptor gamma (Homo sapiens) (P37231 whole entry, looked up): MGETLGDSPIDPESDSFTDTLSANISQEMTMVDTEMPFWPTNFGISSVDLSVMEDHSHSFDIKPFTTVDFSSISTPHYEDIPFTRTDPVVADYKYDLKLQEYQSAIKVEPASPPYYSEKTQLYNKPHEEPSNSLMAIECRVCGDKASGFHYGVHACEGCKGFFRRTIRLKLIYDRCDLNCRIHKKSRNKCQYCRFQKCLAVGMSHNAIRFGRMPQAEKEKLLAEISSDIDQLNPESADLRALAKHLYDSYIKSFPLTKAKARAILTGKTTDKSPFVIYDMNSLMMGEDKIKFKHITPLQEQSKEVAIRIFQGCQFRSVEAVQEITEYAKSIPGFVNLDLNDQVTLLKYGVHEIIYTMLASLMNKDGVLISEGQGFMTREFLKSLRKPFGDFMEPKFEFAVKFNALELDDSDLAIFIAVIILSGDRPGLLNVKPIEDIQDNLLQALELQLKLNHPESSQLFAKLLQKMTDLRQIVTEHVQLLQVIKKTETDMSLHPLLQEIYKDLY
Sequence of Bile acid receptor (Homo sapiens) (Q96RI1 whole entry, looked up): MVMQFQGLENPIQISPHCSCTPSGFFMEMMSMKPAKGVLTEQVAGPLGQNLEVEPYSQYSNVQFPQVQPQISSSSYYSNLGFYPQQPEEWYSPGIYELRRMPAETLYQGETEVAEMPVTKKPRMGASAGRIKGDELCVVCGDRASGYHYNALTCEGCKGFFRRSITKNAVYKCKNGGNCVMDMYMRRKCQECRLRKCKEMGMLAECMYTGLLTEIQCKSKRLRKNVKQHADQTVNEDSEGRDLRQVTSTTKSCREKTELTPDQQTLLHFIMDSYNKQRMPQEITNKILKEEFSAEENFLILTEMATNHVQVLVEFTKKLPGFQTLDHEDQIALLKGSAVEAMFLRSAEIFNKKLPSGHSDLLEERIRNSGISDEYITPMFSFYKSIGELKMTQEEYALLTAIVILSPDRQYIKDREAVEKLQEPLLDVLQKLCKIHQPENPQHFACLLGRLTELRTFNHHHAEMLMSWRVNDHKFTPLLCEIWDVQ
Sequence of Aryl hydrocarbon receptor (Homo sapiens) (P35869 whole entry, looked up): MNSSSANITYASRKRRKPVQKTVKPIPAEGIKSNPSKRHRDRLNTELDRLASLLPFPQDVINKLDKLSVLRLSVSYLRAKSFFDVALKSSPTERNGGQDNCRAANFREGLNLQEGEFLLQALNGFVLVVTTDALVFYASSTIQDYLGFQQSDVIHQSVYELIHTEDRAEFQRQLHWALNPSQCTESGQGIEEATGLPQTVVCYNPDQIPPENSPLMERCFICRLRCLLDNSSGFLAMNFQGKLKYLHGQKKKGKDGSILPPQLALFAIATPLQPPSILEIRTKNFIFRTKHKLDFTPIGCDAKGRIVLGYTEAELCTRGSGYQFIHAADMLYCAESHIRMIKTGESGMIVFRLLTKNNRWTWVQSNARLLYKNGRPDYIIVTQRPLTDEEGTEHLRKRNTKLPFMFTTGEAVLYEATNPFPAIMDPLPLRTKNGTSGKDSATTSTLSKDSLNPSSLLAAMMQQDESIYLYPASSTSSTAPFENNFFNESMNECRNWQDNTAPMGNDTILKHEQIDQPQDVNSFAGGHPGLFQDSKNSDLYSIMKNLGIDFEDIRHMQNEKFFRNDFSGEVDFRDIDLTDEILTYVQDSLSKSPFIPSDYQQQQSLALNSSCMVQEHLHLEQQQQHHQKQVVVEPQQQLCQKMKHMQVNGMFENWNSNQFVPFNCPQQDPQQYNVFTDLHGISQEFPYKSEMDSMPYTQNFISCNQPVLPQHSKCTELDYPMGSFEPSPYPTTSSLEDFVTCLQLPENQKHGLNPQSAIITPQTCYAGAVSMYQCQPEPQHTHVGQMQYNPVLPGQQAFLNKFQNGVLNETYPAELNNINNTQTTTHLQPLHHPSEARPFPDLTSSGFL

CC(=O)CC(c1ccc([N+](=O)[O-])cc1)c1c(O)c2ccccc2oc1=O (centres undefined)
not listed: [15] | [16] | [17] | [18] | [19] | [20]
inactive: all other assays above

CCCCCCCCCOC(C)=O
not listed: [2] | [3] | [19] | [20]
inactive: all other assays above

COc1ccc(CCC(=O)c2c(O)cc(O[C@@H]3O[C@H](CO)[C@@H](O)[C@H](O)[C@H]3O[C@@H]3O[C@@H](C)[C@H](O)[C@@H](O)[C@H]3O)cc2O)cc1O
not listed: [1] | [6] | [8] | [10] | [16] | [17]
inactive: all other assays above

CCC1(C)CC(=O)NC1=O (centres undefined)
not listed: [2] | [13] | [16] | [17] | [18] | [19]
inactive: all other assays above

COc1ccc(C(=O)c2cccc(O)c2)c(OC)c1
active: [1] 17.2 µM
not listed: [2] | [4] | [8] | [10] | [16] | [17] | [19]
inactive: all other assays above

CC(C)(C)CC(C)(C)c1ccc(OCCO)cc1
active: [14] 38.7 µM
inactive: [1] | [15] | [2] | [3] | [20] | [5] | [17] | [18]

CC1CC(O)CC(C)(C)C1 (centres undefined)
not listed: [4] | [6] | [10] | [11] | [17] | [19]
inactive: all other assays above

O=C(CCC1CCN(Cc2ccccc2)CC1)c1ccc2c(c1)NCCCC2
inactive: [15] | [2] | [3] | [20] | [5] | [6] | [9] | [11] | [12]
active: [1] 23.7 µM | [4] 23.7 µM

Cc1occc1C(=O)Nc1ccc(C(=O)N2CCC(F)(F)/C(=C\C(=O)N3CCC(N4CCCCC4)CC3)c3ccccc32)cc1
not listed: [2] | [4] | [6] | [8] | [9] | [10] | [11] | [19]
inactive: all other assays above

CC(C)OCC1CO1 (centres undefined)
not listed: [1] | [6] | [10]
inactive: all other assays above

Cc1ccc(S)cc1
not listed: [1] | [6] | [10] | [13] | [16] | [17] | [18] | [20]
inactive: all other assays above

CN(C)CCOC1=Cc2ccccc2Sc2ccc(Cl)cc21
active: [7] 26.6 µM | [9] 26.6 µM
not listed: [2] | [10] | [11] | [12] | [15] | [18] | [19]
inactive: all other assays above

NC(=O)N(O)[C@@H]1C=C[C@H](Oc2cccc(Oc3ccc(F)cc3)c2)C1
active: [4] 17.2 µM
not listed: [2] | [6] | [11] | [13] | [19]
inactive: all other assays above

CCCOc1ccc(S(=O)(=O)N2CCN(CC)CC2)cc1-c1nc2c(CC)n(Cc3ccccn3)nc2c(=O)[nH]1
not listed: [2] | [4] | [8] | [10] | [15] | [18] | [19] | [20]
inactive: all other assays above

CC(=N\O)/C(C)=N/O
not listed: [4] | [10] | [11] | [12] | [16] | [17] | [19]
inactive: all other assays above

C=C(C)C(=O)OCCOC(=O)CC(C)=O
not listed: [3] | [9] | [10] | [18] | [19]
inactive: all other assays above

O=S(=O)(c1ccccc1)c1ccc(Cl)cc1
not listed: [3] | [4] | [16] | [17] | [19]
inactive: all other assays above
